Rows were chosen to be rich in hits. Some 5.4% of all compounds tested hit in one or more screens of this group.
Calb FLC = C. albicans growth modulation with fluconazole; C. albicans CaCi-2 (fluconazole-resistant clinical isolate) + fluconazole, Alamar Blue growth, 48 h; growth inhibition, % (test concentration not listed); hit rate 0.57% among 300,000; AID 1979;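 active means growth inhibition above about 58% in most replicates, limit read from the data, passing the limit was not always enough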;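 further: all wells also contain fluconazole at 8 µg/ml as a sub-toxic cotreatment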
Beta apoptosis = blocks beta cell apoptosis | hit rate 0.8% among 300,000 | INS-1E cytokine-induced death, ATP luminescence, 48 h; percent of positive-control rescue, neutral wells zero | protection from apoptosis, % (no concentration beside the values) | AID 435005;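 active means Every replicate reaches about 75%, or at least half do and their mean reaches it too, limit read from the data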;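 further: higher means more ATP so stronger rescue from cytokine killing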
Mdm2-MdmX inh = inhibitors of human Mdm2/MdmX interaction; inhibition, % at 8 µM; SaOS-2 split-luciferase Mdm2/MdmX complementation, luminescence; O15151+Q00987; hit rate 3% among 330,000; AID 485346;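 active means inhibition of at least 50% at 8 µM in the primary screen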
Target sequence (O15151 whole entry, looked up): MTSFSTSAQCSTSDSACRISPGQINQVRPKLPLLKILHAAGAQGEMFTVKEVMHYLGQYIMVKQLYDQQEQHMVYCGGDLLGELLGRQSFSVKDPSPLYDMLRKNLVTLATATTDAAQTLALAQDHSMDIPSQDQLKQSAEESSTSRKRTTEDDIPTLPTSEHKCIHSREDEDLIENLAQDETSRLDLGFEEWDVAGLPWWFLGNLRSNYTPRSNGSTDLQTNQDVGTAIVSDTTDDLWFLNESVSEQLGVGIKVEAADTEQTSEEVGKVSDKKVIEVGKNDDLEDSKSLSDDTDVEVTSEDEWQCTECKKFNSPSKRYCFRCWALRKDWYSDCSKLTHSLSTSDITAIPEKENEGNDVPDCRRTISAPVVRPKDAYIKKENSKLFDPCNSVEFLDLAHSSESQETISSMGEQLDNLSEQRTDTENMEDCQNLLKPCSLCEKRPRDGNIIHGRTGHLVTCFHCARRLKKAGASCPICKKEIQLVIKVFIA
Target sequence (Q00987 whole entry, looked up): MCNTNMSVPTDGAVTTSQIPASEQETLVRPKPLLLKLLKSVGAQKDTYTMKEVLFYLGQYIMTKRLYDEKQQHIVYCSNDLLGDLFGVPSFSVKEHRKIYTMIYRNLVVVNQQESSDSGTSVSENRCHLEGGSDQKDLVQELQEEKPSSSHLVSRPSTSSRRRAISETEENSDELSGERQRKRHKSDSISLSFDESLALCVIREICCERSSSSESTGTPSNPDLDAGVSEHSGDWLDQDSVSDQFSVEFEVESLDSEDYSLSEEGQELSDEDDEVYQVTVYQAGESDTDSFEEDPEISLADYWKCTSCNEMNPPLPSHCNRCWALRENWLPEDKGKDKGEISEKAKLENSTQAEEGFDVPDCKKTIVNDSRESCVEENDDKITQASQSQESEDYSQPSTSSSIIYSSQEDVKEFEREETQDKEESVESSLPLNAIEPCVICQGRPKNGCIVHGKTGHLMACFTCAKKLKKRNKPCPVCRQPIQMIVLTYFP
SKKanGAS inh = SKKanGAS growth inhibition. S. pyogenes SKKanGAS, kanamycin growth, BacTiter-Glo, 6 h. inhibition, % at 7.5 µM. hit rate 1.3% among 300,000. AID 1662;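 active means mean replicate score, as percent of positive control median, at least 50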;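 further: strain carries kanamycin resistance gene driven by streptokinase promoter and grows in 40 µg/ml kanamycin; loss of luminescence reflects streptokinase promoter inhibition or plain growth inhibition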
MPTP block = permeability transition pore inhibition. AID 602449. inhibition, % at 10 µM. isolated mouse mitochondria, Ca2+ swelling absorbance, 30 min. hit rate 1.4% among 360,000;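 active means inhibition of 50% or more, scaled per plate between neutral and stimulator controls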
CSC inhib = cancer stem cell inhibition | cancer stem cell-like cells viability, luminescence | inhibition, % at 7.5 µM | hit rate 1.1% among 300,000 | AID 2717; in the data active means inhibition above about 75%; tested in HMLE shEcad cells
Rh123 counter = membrane potential counter-screen of mitochondrial pore inhibitors. shares compounds with MPTP block. isolated mitochondria, Rhodamine 123 fluorescence. inhibition, % at 10 µM. hit rate 78% among 5,000. AID 624504; in the data active means inhibition above about 22%
MPTP abs DR = MPTP inhibition, dose response swelling confirmation. shares compounds with MPTP block. isolated mitochondria swelling, absorbance. IC50, µM. hit rate 58% among 780. AID 651561; in the data active means IC50 below about 20 µM
MPTP cs DR = MPTP inhibitor counter-screen activity, dose response. isolated mitochondria counterscreen, fluorescence read-out. AID 651564. shares compounds with MPTP block. IC50, µM. hit rate 49% among 780; in the data active means IC50 below about 80 µM
Each line names hits and unclear results; the compound was inactive in the other large screens (follow-up assays come after a bar, where shown).

CC(=O)c1ccc(NC(=S)NC(=O)Cc2ccc(Cl)cc2)cc1	none (no result: Beta apoptosis)
CCOC(=O)C1CCCN(S(=O)(=O)c2ccc(S(=O)(=O)N(CC)CC)cc2)C1 (configuration not stated)	Beta apoptosis 110, MPTP block 97 (no result: CSC inhib) | Rh123 counter 102
Cc1ccc(C)c(NC(=S)NCCSc2ccc(Cl)cc2)c1	MPTP block 75.9 | Rh123 counter 90.5
Nc1ccc2c(c1)COc1ccccc1O2	none
Cc1ccc(C2C3=C(CC(C)(C)CC3=O)N=C3c4ccccc4C(=O)C32)cc1 (configuration not stated)	Calb FLC 84.8, MPTP block 85.5 | Rh123 counter 62.8
NS(=O)(=O)c1ccc(N=Nc2ccc(=O)[nH]c2O)cc1	none (no result: Mdm2-MdmX inh)
CC(=O)Nc1cccc(NC(=O)CSc2ccc(-c3ccccn3)nn2)c1	none
Cc1c(OCC(=O)OC(C)(C)C)ccc2c3c(c(=O)oc12)CCC3	MPTP block 62.2 | Rh123 counter 56.1
Cc1sc2ncnc(N3CCCCC3C)c2c1C (configuration not stated)	MPTP block 59.6 | Rh123 counter 53.6
OCCN1CCN(CC/C=C2/c3ccccc3Sc3ccc(C(F)(F)F)cc32)CC1	MPTP block 91 | Rh123 counter inactive
CC1(C)C(=O)Nc2ccccc2N1C(=O)CSc1nc(-c2ccccc2)cs1	MPTP block 98 (no result: Beta apoptosis, CSC inhib) | Rh123 counter 70
CCN(CC(=O)Nc1cc(Cl)ccc1C)C(=O)CCc1nc2ccccc2c(=O)[nH]1	none (no result: Calb FLC, SKKanGAS inh)
CC(C)c1ccc(-c2csc(NC(=O)c3cccs3)c2C(=O)O)cc1	MPTP block 61.7 | Rh123 counter 56.2
S=C(NCc1ccc(Cl)cc1)Nc1ccc(Cl)cc1Cl	MPTP block 100 | Rh123 counter 87
C=C(C)COc1ccc2c(C)c(CC(=O)OC)c(=O)oc2c1C	MPTP block 75.1 (no result: Calb FLC, SKKanGAS inh) | Rh123 counter 58.9
CCc1ccc(O)c(N=Cc2cccc(C)c2O)c1	none
CCCn1nnc(NC(=O)c2ccc3ccccc3c2)n1	none
OC(COc1ccc(Br)cc1)CN1CCC(Cc2ccccc2)CC1 (configuration not stated)	MPTP block 64 | Rh123 counter inactive | MPTP abs DR 6.3 | MPTP cs DR 34
CCOc1cc(S(=O)(=O)N(CC)CC)ccc1F	none
COc1ccccc1OCCNC(=O)Nc1ccc(Br)cc1	MPTP block 84.7 | Rh123 counter 81.7
Cc1ccc(-c2noc(CCC(=O)NCCCN3CCN(c4ccc(F)cc4)CC3)n2)cc1	MPTP block 93.0 | Rh123 counter inactive | MPTP abs DR 6.97 | MPTP cs DR 28.4
COC(=O)c1ccc(NC(=O)Nc2cccc(F)c2)cc1	MPTP block 85 | Rh123 counter 87
C=CC(=O)Nc1cccc(N(C)c2ccnc(Nc3ccc(N4CCN(C)CC4)cc3)n2)c1	MPTP block 101.5 (no result: Calb FLC, Beta apoptosis, Mdm2-MdmX inh, SKKanGAS inh, CSC inhib) | Rh123 counter 92.8
COCOc1cccc(CN2CCC2(C)C(=O)Nc2cc(OC)ccc2OC)c1 (configuration not stated)	none (no result: Calb FLC, Beta apoptosis, Mdm2-MdmX inh, SKKanGAS inh, CSC inhib)
O=C(N/N=C/c1ccc(Cl)cc1Cl)c1ccncc1	none
COc1cc(/C=N/NC(=O)c2nnn(-c3nonc3N)c2C(C)C)ccc1OCc1ccc(F)cc1	SKKanGAS inh 58, MPTP block 62 | Rh123 counter 56
Fc1ccc(CNC(=S)Nc2ccc(Cl)cc2Cl)cc1	MPTP block 100 | Rh123 counter 106
Cc1nc(Nc2ccccc2)[nH]c(=O)c1CCC(C)C	MPTP block 57.1 | Rh123 counter 58.4
COc1ccc(C2=NOC(Cn3nc(-c4ccccc4)cc3C(=O)O)C2)cc1 (configuration not stated)	none (no result: Calb FLC, SKKanGAS inh)
O=C(Nc1ccc(F)c(Cl)c1)C1CC2CCC1C2 (configuration not stated)	MPTP block 57 (no result: Beta apoptosis, CSC inhib) | Rh123 counter 79
Cc1ccc(NC(=S)Nc2cccc3ccccc23)cc1F	MPTP block 64 | Rh123 counter 84
Cc1ccc(Cl)cc1NC(=O)CC1NCCNC1=O (configuration not stated)	none
CC(C)(C)OC(=O)NCCCCCc1nnc(SCC(=O)Nc2cccc(Cl)c2)o1	MPTP block 74.5 | Rh123 counter 56.6
Cc1ccccc1OCC(=O)O/N=C(\N)Cc1cccs1	none (no result: Beta apoptosis, CSC inhib)
FC(F)(F)c1cccc(CON=C2CCN(c3ncc(C(F)(F)F)cc3Cl)CC2)c1	none
Cc1ccc(NC(=O)Nc2ccc(F)c(Cl)c2)cc1	MPTP block 96 | Rh123 counter 88
COCC(=O)Nc1cc(Cl)ccc1C	none (no result: CSC inhib)
O=C(CCNc1ccc(Cc2ccncc2)cc1)c1ccc([N+](=O)[O-])cc1	MPTP block 75.2 | Rh123 counter 67.9
Cc1c(C(=O)NCc2ccc3c(c2)OCO3)sc(=O)n1Cc1ccc(S(C)(=O)=O)cc1	none (no result: Calb FLC, Beta apoptosis, Mdm2-MdmX inh, SKKanGAS inh, CSC inhib)
COc1cc(NC(=O)COc2cc(O)c3c(c2)OC(C)(C)CC3=O)cc(OC)c1OC	Beta apoptosis 109.6, MPTP block 98.8 | Rh123 counter 98.3
COc1cc(C=C2C(=O)OC(C)(C)OC2=O)cc(Cl)c1OCC(=O)Nc1ccccc1	none
O=C1Nc2ccccc2N(C(=O)c2ccc3ccccc3c2)C1c1nc2ccccc2[nH]1 (configuration not stated)	none (no result: Calb FLC, Beta apoptosis, Mdm2-MdmX inh, SKKanGAS inh, CSC inhib)
Cc1ccc(/C([O-])=C(/C(=S)Nc2ccc(SC(F)F)cc2)[n+]2ccccc2)cc1[N+](=O)[O-]	Calb FLC inconclusive, MPTP block 64 | Rh123 counter 80
CCOC(=O)c1sc(-c2ccccc2)cc1NC(=O)Nc1ccc([N+](=O)[O-])cc1	MPTP block 87.1 | Rh123 counter inactive | MPTP abs DR inactive | MPTP cs DR <2.5
O=C(C[C@@H]1C/C=C/CC[C@@H](Cc2ccc(F)cc2)C(=O)OCCNC1=O)N[C@H](CO)Cc1ccccc1	none (no result: Calb FLC, SKKanGAS inh)
CCOC(=O)Cn1nc(-c2ccccc2)c2cnc3ccc(C)cc3c21	none

Bioassay records from PubChem BioAssay.
